In PubChem BioAssay AID1851 (National Center for Advancing Translational Sciences (NCATS), 2009):
Where “and” joins values, the source holds several entries; their conditions need not be identical. Identical values can stand only once. In all, about 16,000 compounds went through this assay and about 5,700 (36%) were called active. Not shown: some 24% with an inconclusive outcome. Calls come from the whole dose curve; as a rule, active = well fitted curve in the direction sought with a large enough effect; inconclusive = small, poorly fitted or top-dose-only effect, or effect the other way; inactive = no such curve, though single readings can be large or run the other way. Some of the results follow.

Target: Cytochrome P450 1A2 (Homo sapiens) (UniProt P05177)
Test: Cytochrome panel assay with activity outcomes
Conditions: recombinant CYP, pro-luciferin dealkylation, luminescence, p450-cyp1a2; series mostly up to 57.1 µM; activity, negative = inhibition: at the top concentration
% is set by controls: 0 for no effect and ±100 for the full control effect.

Chain of Cytochrome P450 1A2 (Homo sapiens) (P05177 whole entry, looked up): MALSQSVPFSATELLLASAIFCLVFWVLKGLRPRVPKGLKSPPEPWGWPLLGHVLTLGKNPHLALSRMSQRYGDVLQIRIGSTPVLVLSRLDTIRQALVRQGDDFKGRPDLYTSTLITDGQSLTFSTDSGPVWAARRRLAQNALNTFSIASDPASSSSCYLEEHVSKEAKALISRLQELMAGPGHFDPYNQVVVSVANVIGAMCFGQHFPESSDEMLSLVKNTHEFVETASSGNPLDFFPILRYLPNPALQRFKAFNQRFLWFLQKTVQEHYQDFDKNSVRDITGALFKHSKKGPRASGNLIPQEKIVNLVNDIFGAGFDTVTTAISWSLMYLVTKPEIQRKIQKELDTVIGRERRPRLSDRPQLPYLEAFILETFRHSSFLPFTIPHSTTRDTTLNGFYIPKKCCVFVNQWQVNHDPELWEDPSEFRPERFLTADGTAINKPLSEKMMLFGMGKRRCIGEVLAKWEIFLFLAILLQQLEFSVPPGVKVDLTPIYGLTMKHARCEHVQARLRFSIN

activity, negative = inhibition, inactive:
O=C(CCn1nc(-c2ccc(Cl)cc2)c2ccccc2c1=O)NCCN1CCOCC1 -17.2%
O=C(NC1CCCc2ccccc21)c1ccc(=O)[nH]c1 (stereo not drawn) 15%
COc1ccc2c(c1)CCCC21NC(=O)N(CC(N)=O)C1=O (stereo not drawn) -4.43%
COCC(=O)N1CCC2(CCCN(c3ncccn3)C2)CC1 -20.4%
COc1ccc(Cc2n[nH]c(=O)c3ccccc23)cc1OC 7.79%
C[C@H](CN(C)C)C(O)(c1ccccc1)c1ccccc1 5.76% [at 11.4 µM]
Cc1n[nH]c(=O)nc1NCc1ccccc1Cl -20%
CC(O)(CS(=O)(=O)Cc1ccccc1Cl)C(=O)Nc1cccc(C(F)(F)F)c1 (stereo not drawn) -13.5%
CC(CC(=O)O)(CC(=O)O)C(=O)O -5.85% [at 11.4 µM]
Cc1ccc(C)c(C(=O)CN2C(=O)c3ccccc3S2(=O)=O)c1 -17.5%
O=C(/C=C/c1ccccc1Cl)NCCN1CCOCC1 -27.1%
Cc1ccc(-n2c3c(c(=O)[nH]c2=O)C(C(F)(F)F)(C(F)(F)F)NC(=O)N3)cc1 1.93%
C/C(=N/NS(=O)(=O)c1ccc(C)cc1)P(=O)(O)O -10% [at 11.4 µM]
C[N+](C)(C)c1ncnc2c1ncn2[C@@H]1CCCCO1 2.33% [at 2.29 µM]
CCCn1nc2cc(C(=O)NCCCCc3ccccc3)ccc2c1OCC -8.93%
CC(=O)NCCn1c(SCC(=O)NCc2ccco2)nc2ccccc2c1=O -20.4%
C[C@H](O)C(=O)Nc1c(I)c(C(=O)NC(CO)CO)c(I)c(C(=O)NC(CO)CO)c1I 0.269% [at 25.6 µM]
CO[C@H]1COC(=O)[C@H](C)NC(=O)C/C=C\[C@@H](C)[C@H](OC)COC(=O)[C@@H](OCc2ccccc2)/C=C\[C@@H]1C -11.8% [at 11.4 µM]
COc1ccc(C[C@H](N)C(=O)N[C@@H]2[C@H](O)[C@H](n3cnc4c(N(C)C)ncnc43)O[C@@H]2CO)cc1 -12% [at 25.6 µM]
C[C@@H]1C[C@H](OC(=O)[C@@H](O)c2ccccc2)CC(C)(C)N1C -5.2% [at 25.6 µM]
CSc1ncnc2c1ncn2[C@@H]1O[C@@H](CO)[C@H](O)O[C@@H]1O -5.22% [at 2.29 µM]
NC(=O)c1ccc(NC(=O)C2CCCO2)cc1 (stereo not drawn) -0.873%
NC(N)=NC(N)=Nc1c(F)c(F)c(F)c(F)c1F 10.9% [at 2.29 µM]
CC1(C)CC(NC(=O)c2ccc3c(c2)OCO3)CC(C)(C)N1 -25.9%
CC(=O)Nc1ccc(NC(=O)C/C(C)=N/NC(=O)C(=O)N2CCCC2)cc1 1.33%
O=C(OC1CCN(c2ncc(C(F)(F)F)cc2Cl)CC1)c1ccccc1 -17.9%
OC[C@@H]1O[C@@H](n2cnc3cncnc32)[C@@H](O)[C@H]1O 0.567%
CC(C)CCNC(=O)Cc1ccccc1[N+](=O)[O-] -17.5%
O=C(NCCc1ccccc1)C(=O)NCC1(c2ccccc2)CCCC1 6.35%
CC(=O)N1c2ccc(S(=O)(=O)CCC(=O)O)cc2CC1C (stereo not drawn) 3.83%
CC12CCC(C(=O)O)(C/C1=N\O)C2(C)C (stereo not drawn) -24.9%
COc1ccc(S(N)(=O)=O)cc1C(=O)NCCCN1CCN(c2ccc(C)cc2)CC1 -4.28%
Nc1nc2c(nc(Br)n2[C@@H]2O[C@H]3COP(=O)(O)O[C@@H]3[C@H]2O)c(=O)[nH]1 1.91%
CCN(CC)S(=O)(=O)c1ccc(OC)c(NC(=O)c2cc([N+](=O)[O-])ccc2Cl)c1 -1.84%
COCCNc1ncncc1-c1c(C)noc1C -12.6%
C/C(CCN1CCCCc2nc(C)c(C)cc21)=N\O[C@@H](C)c1cn([C@H](CO)Cc2ccccc2)nn1 -1.07% [at 11.4 µM] and -1.23% [at 11.4 µM]

AC50, active:
COc1cccc2[nH]c3c(N4CC(C)CC(C)C4)ncnc3c12 (stereo not drawn) 2 µM
Clc1ccc(-c2nnc(CCc3ccccc3)o2)c(Cl)c1 0.708 µM
O=[N+]([O-])c1ccc(Cl)c(/C=N/N2CCN(Cc3ccccc3)CC2)c1 2.51 µM
C=CCSc1nc2ccccc2n1C(=O)/C=C/c1cc(OC)c(OC)c(OC)c1 7.08 µM
Cc1ccccc1C(=O)NC(C)c1ccc2c(c1)CCCC2 (stereo not drawn) 11.2 µM
CCC(=O)N(C)/C=C1\Sc2ccccc2C1=O 3.16 µM
C=CCOC(=O)/C(=C\c1cccc2ccccc12)NC(=O)c1ccccc1 7.08 µM
CCNc1ncc2nc(-c3ccccc3)c(=O)n(C)c2n1 0.398 µM
COc1cccc(-c2nccc(NC3CCNCC3)n2)c1 6.31 µM
NCCNC(=O)c1ccc(Cl)cc1 12.6 µM and 10 µM
CN(C)c1ccc(-c2cc(N(C)Cc3ccco3)ncn2)cc1 0.316 µM
S=C(S)NCCCn1ccnc1 3.16 µM
Cc1nc(Cl)c(C#N)cc1-c1ccccc1 1 µM
CN1CCN(c2ncnc3ccc(-c4cccc(C#N)c4)cc23)CC1 1.26 µM
CC(=C/c1ccccc1)/C=N/n1cnnc1 2 µM
CN(C)c1nc(-c2cccnc2)nc2ccccc12 0.126 µM
Cc1cc(NC(=O)COc2ccc(Cl)cc2Cl)n(-c2ccccc2)n1 1.78 µM
Cc1cc(NC(=O)c2ccco2)ccc1-n1cnnn1 14.1 µM
COc1ccc2cc3cc(C(=O)Nc4ccc5c(c4)OCO5)oc3nc2c1 0.501 µM
COc1cc(/C=N/Nc2snc(SC)c2C#N)cc(OC)c1OC 4.47 µM
CN(C)c1ncnc2ccc(-c3ccoc3)cc12 0.794 µM
Oc1ccc(-c2[nH]ncc2-c2ccc(Cl)cc2)c(O)c1 1.58 µM
COc1ccc(CNc2ncncc2-c2cccnc2)c(OC)c1 3.16 µM
COc1ccc(/C=C2\N=C(SC)N(C)C2=O)cc1 1.78 µM
CC1=C(C(=O)OCc2ccccc2)C(c2ccccc2)NC(=O)N1CCCCCC(=O)O (stereo not drawn) 20 µM
CC(Cc1ccccc1)C(=O)NCc1ccccn1 (stereo not drawn) 15.8 µM

AC50, inactive:
CCOC(=O)c1ccc(NC(=O)C(=O)NCC2CCCO2)cc1 (stereo not drawn)
